74 compounds from PubChem BioAssay AID720511 (Broad Institute, 2013) can be followed below.

Screen size: about 350,000 compounds; about 1,300 (0.37%) were called active. Many of the other results were omitted from the sample, so actives are more common in it than they were. Values without a mark were called inactive.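 Rule for the calls: active = mean added fluorescence quench of at least 8% versus neutral control, with both replicates also reaching 8%; inconclusive = only one of the mean or replicate conditions met; inactive = mean below 8% and not both replicates reaching 8%.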

A short description of this assay: F508del CFTR correction, initial screen, CFBE line, single point (AID 720511).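 Note: cells transiently co-express mutant CFTR-F508del with the halide-sensitive YFP; corrector assay measuring rescue of mutant channel to the surface after 24 h compound exposure.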 The note with it: CFBE cells, YFP halide quenching, at 7.58 µM, hits give high values, % fluorescence drop versus neutral controls, stimulated with forskolin plus potentiator P3.
In the case of `CO[C@@H](CN(C)S(=O)(=O)c1ccccc1)[C@H](C)CN(Cc1ccccc1Cl)[C@H](C)CO`, the activity (quench increase) was -3.7%.
In the case of `COCC#Cc1ccc([C@@H]2[C@@H](CO)N3CCCCN(C(=O)NC4CCCC4)C[C@H]23)cc1`, the activity (quench increase) was -0.841%.
In the case of `COC(=O)COc1cccc2c(=O)n(CC(=O)NCCc3ccc(OC)c(OC)c3)ccc12` it was -1.22%; in that of `CCN(CC)CCCNC(=O)c1cc2c(=O)[nH]c3ccc(C)cc3c2s1`, 4.04%.
With `Cc1ccc(S(=O)(=O)Nc2ccc3c(c2)C(=O)N([C@H](C)CO)C[C@@H](C)[C@H](CN(C)C(=O)Nc2ccc(C(F)(F)F)cc2)OCCCC[C@H](C)O3)cc1`, the activity (quench increase) is -0.228%.
In the case of `CCOc1c2ccc(C(=O)NCc3ccc(OC(F)(F)F)cc3)cc2nn1C` it was 0.909%.
In the case of `CC(C)NC(=O)Nc1ccc2c(c1)C(=O)N([C@H](C)CO)C[C@H](C)[C@H](CN(C)C(=O)CCC(F)(F)F)OCCCC[C@H](C)O2` it was 0.243%; in that of `O=C(c1ccccn1)N1CC[C@@H]2[C@H]1c1cc(-c3ccccc3)ccc1N[C@@H]2CO`, -1.72%; in that of `CC(C)Cc1ccc(-c2cc3nc(NCc4cccc(Cl)c4)ccn3n2)cc1`, 8.67% (active).
In the case of `O=C(c1ccccc1)N1CCN(c2cc(-c3ccccc3)nc3cc(-c4cccc(Cl)c4)nn23)CC1` it was -2.01%.
Turning to `Cc1cccc(N(C)C(=O)c2cc3c(=O)[nH]c4ccc(C)cc4c3s2)c1`, the activity (quench increase) was 15.5% (active).
In the case of `COc1cccc(-c2ccc3c(c2)[C@H]2[C@H](CCN2C(=O)c2ccc(F)cc2)[C@@H](CO)N3)c1` it was 1.42%.
In the case of `COc1ccccc1C#Cc1ccc([C@@H]2[C@@H](CO)N(C(=O)C3CC3)[C@H]2C#N)cc1` it was 2.81%; in that of `CCS(=O)(=O)Nc1ccc2c(c1)C(=O)N(C)[C@H]1CC[C@@H](CC(=O)Nc3ccccc3)O[C@H]1CO2`, -3.46%.
In the case of `CCOC(=O)N1CCN(S(=O)(=O)c2ccc(Br)cc2)CC1` it was -1.86%; in that of `COc1cccc(-c2cnc3c(NC(C)=O)cc(-c4cc(F)ccc4OC)cn23)c1`, 9.31% (active); in that of `COc1ccc(N2CCN(S(=O)(=O)c3ccc4c(c3)NC(=O)C(C)C(=O)N4)CC2)cc1` (centres undefined), 0.269%.
In the case of `C[C@H](CO)N1C[C@H](C)[C@@H](CN(C)Cc2ccc(Cl)c(Cl)c2)Oc2ccc(NC(=O)Nc3ccc(C(F)(F)F)cc3)cc2CC1=O`, the activity (quench increase) is 12.6% (active).
In the case of `COCC(=O)Nc1ccc2c(c1)OC[C@@H](C)N(CCc1ccccc1)C[C@H](C)[C@@H](OC)CN(C)C2=O` it was -4.64%.
As for `COc1ccc(OC)c(/C(C)=N\NC(=O)c2cc3cc(Cl)ccc3n2C)c1`, the activity (quench increase) is 14.1% (active).
In the case of `C=CCNc1nc(Nc2ccc(Cl)cc2)nc(OC)n1` it was 1.27%.
In the case of `Cc1ccc(Cl)c(OCC(=O)N2CCc3ccccc3C2)c1` it was 0.464%; in that of `CCOc1ccccc1CNS(=O)(=O)c1cc(-c2cc(C)no2)ccc1C`, -0.998%.
`C[C@@H]1CN([C@H](C)CO)C(=O)c2cc(NS(=O)(=O)c3ccc(Cl)cc3)ccc2O[C@@H]1CN(C)CC1CCCCC1`: the activity (quench increase) was -0.515%.
`CCS(=O)(=O)N1CC(=O)N2[C@H](CO)[C@@H](c3ccc(C#Cc4cccc(F)c4)cc3)[C@@H]2C1`: the activity (quench increase) is 7.13%.
For `Cc1cc(-c2ccc(C)c(S(=O)(=O)NCCCN(Cc3ccccc3)C(C)C)c2)on1`, the activity (quench increase) is 0.63%.
In the case of `C[C@@H]1CN([C@H](C)CO)C(=O)Cc2cc(NC(=O)Nc3ccccc3)ccc2O[C@H]1CN(C)Cc1ccc(Cl)c(Cl)c1` it was -0.242%; in that of `COc1cc(/C=N/NC(=O)c2cc(-c3ccccc3C)nc3ccccc23)cc(OC)c1O`, -3.23%; in that of `Cc1ccc(S(=O)(=O)Nc2ccc3c(c2)C(=O)N([C@@H](C)CO)C[C@@H](C)[C@H](CN(C)C(=O)NC(C)C)OCCCC[C@H](C)O3)cc1`, -0.752%.
In the case of `COc1ccc(NC(=O)Nc2ccc3c(c2)[C@H]2C[C@H](CC(=O)NC4CCCC4)O[C@H](CO)[C@H]2O3)cc1` it was 2.1%; in that of `CO[C@H]1CN(C)C(=O)c2ccc(NS(=O)(=O)c3ccccc3C)cc2OC[C@H](C)NC[C@H]1C`, -0.483%; in that of `Cc1c(CCC(=O)O)c(=O)oc2c(C)c(OCc3ccccc3Cl)ccc12`, 9.04% (active).
With `CN(CC(=O)Nc1ccccc1Cl)C(=O)COc1cccc2c1OC(C)(C)C2`, the activity (quench increase) was -5.27%.
In the case of `Cc1nnc(NC(=O)CSc2nccn2-c2cccc(C)c2C)s1` it was 8.52% (active); in that of `O=C(C1CCCC1)N1CC(=O)N2[C@H](C1)[C@@H](c1ccc(-c3ccccc3F)cc1)[C@@H]2CO`, -2.35%; in that of `C[C@H]1CN([C@@H](C)CO)C(=O)Cc2cc(NS(=O)(=O)c3cn(C)cn3)ccc2O[C@H]1CN(C)C(=O)Nc1ccc(F)cc1`, 2.2%.
Take `COc1ccc(NC(=O)N(C)C[C@H]2OCCCC[C@@H](C)Oc3ccc(NS(=O)(=O)c4ccc(F)cc4)cc3C(=O)N([C@H](C)CO)C[C@H]2C)cc1`: the activity (quench increase) is 3.43%.
In the case of `CCc1cc(-c2nnn(CCC3COCCO3)c2CC)ccc1-c1cn(Cc2ccc3ccccc3c2)nn1` (centres undefined) it was 8.99% (active); in that of `CS(=O)(=O)N1C[C@@H](O)COC[C@@H]2O[C@H](CC(=O)NC3Cc4ccccc4C3)CC[C@H]21`, -1.79%.
In the case of `CCCC#Cc1ccc2c(c1)O[C@@H](CN(C)CC1CC1)[C@@H](C)CN([C@H](C)CO)S2(=O)=O` it was 2.53%; in that of `COc1ccc(NC(=O)N(C)C[C@H]2OCCCC[C@H](C)Oc3ccc(NC(=O)NC4CCCCC4)cc3C(=O)N([C@@H](C)CO)C[C@@H]2C)cc1`, -0.706%.
In the case of `CC(=O)Nc1ccc2nc(NC(=O)CS(=O)(=O)c3ccc(F)cc3)sc2c1` it was 0.717%.
`CCC(=O)c1ccc(OCC(=O)OCC(=O)NC2CCCCCC2)cc1`: the activity (quench increase) is 5.07%.
In the case of `CN1C(=O)c2cc(NC(=O)c3ccccc3)ccc2OC[C@@H]2O[C@H](CC(=O)NCC3CC3)CC[C@@H]21` it was -1.16%; in that of `COCCCNc1ccn2nc(-c3ccc(CC(C)C)cc3)cc2n1`, 2.65%; in that of `Cc1noc(C)c1NC(=O)N(C)C[C@H]1OCCCC[C@@H](C)Oc2ccc(NC(=O)NC(C)C)cc2C(=O)N([C@H](C)CO)C[C@@H]1C`, 1.72%.
As for `CC(C)CC#Cc1ccc2c(c1)O[C@@H](CN(C)C(=O)c1ccccn1)[C@@H](C)CN([C@H](C)CO)S2(=O)=O`, the activity (quench increase) was 0.306%.
Take `C[C@H]1CN([C@@H](C)CO)S(=O)(=O)c2ccc(C3=CCCCC3)cc2O[C@@H]1CN(C)Cc1ccccc1`: the activity (quench increase) was -0.755%.
Take `O=C(C[C@@H]1C=C[C@@H](NS(=O)(=O)c2ccccc2)[C@@H](CO)O1)NCc1ccccc1F`: the activity (quench increase) was -1.3%.
In the case of `COc1ccc(C#Cc2ccc3c(c2)O[C@@H](CN(C)C(=O)Nc2cccc(OC)c2)[C@H](C)CN([C@H](C)CO)S3(=O)=O)cc1` it was 9.4% (active).
In the case of `Cc1ccccc1-c1ccc2c(c1)O[C@H](CN(C)C)[C@@H](C)CN([C@H](C)CO)S2(=O)=O` it was 0.748%; in that of `CC(=O)Nc1ccc(Nc2c3ccccc3nc3ccccc23)cc1`, 10.8% (active).
For the compound `CCC(=O)Nc1ccc2c(c1)C(=O)N(C)[C@@H]1CC[C@@H](CC(=O)NCc3ccccc3Cl)O[C@H]1CO2`, the activity (quench increase) is -0.213%.
Regarding `Cc1noc(C)c1C(=O)NCC1COc2ccccc2O1` (centres undefined), the activity (quench increase) was 19.3% (active).
In the case of `Cc1cccc(C(=O)NCC(=O)OCC(=O)N(C)CC(=O)Nc2ccccc2Cl)c1` it was 16.8% (active); in that of `COc1ccc(C(C)(O)c2nc(-c3ccc(C)c(C)c3)cs2)cc1` (centres undefined), 0.543%; in that of `C[C@@H]1CCCCO[C@@H](CN(C)S(=O)(=O)c2ccccc2)[C@H](C)CN([C@H](C)CO)C(=O)c2cc(NC(=O)Nc3ccc4c(c3)OCO4)ccc2O1`, 0.334%.
In the case of `COc1ccc2c3c(n(C)c2c1)[C@@H](CO)N(Cc1ccncc1)CC31CN(C(=O)Nc2cccc(F)c2)C1` it was -1.9%; in that of `CC1CCCCN1CCCNc1ccc(C(CC(N)=O)NC(=O)c2ccccc2)cc1[N+](=O)[O-]` (centres undefined), -1.78%.
In the case of `Cc1cccc(C(=O)OCC(=O)NCC(C)C)c1O` it was 0.752%; in that of `C/C=C/c1ccc2c(c1)O[C@@H](CN(C)C(=O)c1ccccn1)[C@H](C)CN([C@@H](C)CO)S2(=O)=O`, -2.18%.
As to `CC(C)(C)[S@@](=O)N1Cc2cc(C(=O)N3CCOCC3)nc(-c3cccc(-c4ccc(C#N)cc4)c3)c2[C@H]1CCO`, the activity (quench increase) was 1.68%.
In the case of `C[C@H]1CCCCO[C@H](CN(C)Cc2ccccc2)[C@@H](C)CN([C@@H](C)CO)C(=O)c2cc(NC(=O)c3ccccc3)ccc2O1` it was -0.952%; in that of `CCCNC(=O)[C@@H]1[C@@H](CO)[C@@H]2Cn3c(ccc(C4=CCCCC4)c3=O)[C@H]1N2CCC`, 0.001%; in that of `O=S(=O)(Cc1ccc(Cl)cc1Cl)c1ccc(Cl)cc1`, 12.1% (active).
In the case of `O=C(C[C@H]1C[C@@H]2c3cc(NC(=O)c4ccc5c(c4)OCO5)ccc3O[C@@H]2[C@@H](CO)O1)NCCN1CCCCC1` it was 0.031%; in that of `Cc1ccc(S(=O)(=O)Nc2ccc3c(c2)C(=O)N([C@@H](C)CO)C[C@@H](C)[C@H](CN(C)Cc2ccc(C(=O)O)cc2)O3)cc1`, 5.34%.
Take `O=C(c1[nH]ncc1-c1ccc(Cl)cc1)C1CO1` (centres undefined): the activity (quench increase) was 9.82% (active).
In the case of `O=C(NCCC1CCCCN1S(=O)(=O)c1ccc(F)cc1)C(=O)NC1CC1` (centres undefined) it was 3.1%.
In the case of `C[C@@H]1CN([C@@H](C)CO)S(=O)(=O)c2ccc(C#CCN(C)C)cc2O[C@@H]1CN(C)C(=O)CC1CC1` it was 0.474%; in that of `O=C(N[C@H]1CC[C@H](CCn2cc(-c3ccccc3F)nn2)O[C@@H]1CO)c1ccc2c(c1)OCO2`, -1.87%.
In the case of `CCC1CCC2(CC1)NC(=O)N(CC(=O)Nc1ccc(OC)cc1)C2=O` (centres undefined) it was 4.71%; in that of `C[C@@H]1CN([C@@H](C)CO)C(=O)c2cc(NS(C)(=O)=O)ccc2O[C@@H]1CN(C)C`, 0.661%; in that of `CN1C(=O)c2cccc3c(N)ccc(c23)C1=O`, 23.7% (active).
